# Sampled rows, rich in hits. Any-hit rate of the full collection: about 0.56%.
# EPAC1 agonist: qHTS for Agonist of cAMP-regulated guanine nucleotide exchange factor 3 (EPAC1): primary screen; 360,000 tested, 0.073% active; EPAC1 agonist qHTS, biochemical assay; response scale: 100% = response to 6.5 mM cAMP; Potency, µM (titrated, usually from 154 µM), inactives show top-dose activation, most hits filed as activators; Rap guanine nucleotide exchange factor 3 (Homo sapiens), O95398; also: potency is read from the fitted curve at half-maximal effect; nearly all actives have a fitted effect of over 60% in size
#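 Read-out is the fluorescence drop as BODIPY-GDP leaves Rap1B (480 nm excitation, 540 nm emission), recorded every 5 minutes over 30 minutes. Reactions held 100 nM EPAC1, 250 nM Rap1B–BODIPY-GDP and 50 uM GDP, with 6.5 mM cAMP setting full activation.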
# EPAC1 antagonist: qHTS for Antagonist of cAMP-regulated guanine nucleotide exchange factor 3 (EPAC1): primary screen; EPAC1 GEF assay, Rap1b-BODIPY-GDP exchange fluorescence; 360,000 tested, 0.14% active; Potency, µM (doses to about 115 µM), without a hit: at the highest dose activity change, negative = inhibition, usual class: inhibitors; AID 720709, 2013;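 also: potency is read from the fitted curve at half-maximal effect; plate controls were vehicle for no effect and positive control for full effect; nearly all actives have a fitted effect of over 50% in size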
# EPAC2 ag: qHTS for Agonist of cAMP-regulated guanine nucleotide exchange factor 4 (EPAC2): primary screen; Rap guanine nucleotide exchange factor 4 (Homo sapiens), Q8WZA2; EPAC2 activation, biochemical qHTS; response scale: 100% = 6.5 mM cAMP response; Potency, µM (top dose mostly 154 µM), without a hit: at the highest dose activation, most hits filed as activators; 360,000 tested, 0.079% active; AID 720711, 2013; also: potency is read from the fitted curve at half-maximal effect; nearly all actives have a fitted effect of over 50% in size
# Target sequence (Q8WZA2 whole entry, looked up): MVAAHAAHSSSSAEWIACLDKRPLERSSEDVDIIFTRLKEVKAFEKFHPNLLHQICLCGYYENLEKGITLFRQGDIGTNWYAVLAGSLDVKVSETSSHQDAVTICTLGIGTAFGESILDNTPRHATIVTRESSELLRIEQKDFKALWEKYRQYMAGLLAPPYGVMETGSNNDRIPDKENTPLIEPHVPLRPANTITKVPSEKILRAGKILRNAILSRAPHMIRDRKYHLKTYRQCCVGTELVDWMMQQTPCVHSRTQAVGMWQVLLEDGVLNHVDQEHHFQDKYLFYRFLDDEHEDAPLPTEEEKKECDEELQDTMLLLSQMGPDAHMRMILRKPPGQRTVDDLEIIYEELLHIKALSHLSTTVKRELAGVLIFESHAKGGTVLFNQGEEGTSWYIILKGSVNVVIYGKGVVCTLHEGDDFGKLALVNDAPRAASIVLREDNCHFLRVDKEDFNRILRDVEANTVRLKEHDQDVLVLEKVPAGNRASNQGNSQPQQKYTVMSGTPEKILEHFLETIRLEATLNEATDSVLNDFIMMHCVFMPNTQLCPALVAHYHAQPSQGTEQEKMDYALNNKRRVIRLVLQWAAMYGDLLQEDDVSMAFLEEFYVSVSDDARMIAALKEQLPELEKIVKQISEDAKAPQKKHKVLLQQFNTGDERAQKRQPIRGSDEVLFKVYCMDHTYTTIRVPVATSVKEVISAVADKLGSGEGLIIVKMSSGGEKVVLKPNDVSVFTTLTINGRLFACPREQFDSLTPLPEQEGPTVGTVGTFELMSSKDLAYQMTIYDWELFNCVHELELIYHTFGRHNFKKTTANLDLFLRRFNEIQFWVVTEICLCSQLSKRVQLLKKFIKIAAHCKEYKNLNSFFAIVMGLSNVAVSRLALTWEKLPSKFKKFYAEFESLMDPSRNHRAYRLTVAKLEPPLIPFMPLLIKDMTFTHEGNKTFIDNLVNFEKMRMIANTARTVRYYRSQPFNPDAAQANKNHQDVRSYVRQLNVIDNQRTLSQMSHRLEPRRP
#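 Fluorescence exchange assay: 100 nM EPAC2 with 250 nM RAP1B-BODIPY-GDP and 50 uM GDP; compounds tested as a concentration-titration series (qHTS). Loss of Rap1-bound BODIPY-GDP fluorescence read at 480/540 nm; data normalized to 6.5 mM cAMP.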
# USP1 inh: Inhibitors of USP1/UAF1: Primary Screen; AID 743255, 2014; 390,000 tested, 0.23% active; Ubiquitin carboxyl-terminal hydrolase 1 (Homo sapiens), O94782; Potency, µM (titrated, usually from 57.1 µM), for the others: top-dose activity change, negative = inhibition, most hits filed as inhibitors; recombinant USP1/UAF1, Ub-Rhodamine cleavage fluorescence; also: potency is read from the fitted curve at half-maximal effect; % is scaled to controls: 0 for no effect and ±100 for the full control effect; nearly all actives have a fitted effect of over 60% in size
#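 USP1/UAF1 complex (1 nM) preincubated 15 min at room temperature with compound, then Ub-Rho substrate (150 nM final) added. Kinetic fluorescence at 480/540 nm over 6 reads at 60 s intervals; 50 mM HEPES pH 7.8, 0.5 mM EDTA, 0.1 mg/ml BSA, 1 mM TCEP, 0.01% Tween-20.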
# LDHA inh: qHTS assay for inhibitors of human lactate dehydrogenase; AID 1347041, 2019; purified LDHA, NADH/diaphorase-resazurin fluorescence; stronger effect = lower value; L-lactate dehydrogenase A chain (Homo sapiens), P00338; activity change, % (values are at about 110 or 230 µM); 480,000 tested, 0.15% active; in the data active = activity change below about -30%; inconclusive = mostly about -25% to -30%;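 also: plate controls were DMSO wells for no effect and wells without enzyme for full effect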
#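 Remaining NADH was detected by diaphorase (0.133 mg/mL) converting 37 µM resazurin to fluorescent resorufin, read at 0 and 20 minutes. The preceding 5-minute room-temperature reaction used 2 nM LDHA, 0.2 mM sodium pyruvate and 0.06 mM NADH at pH 7.4.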
# EPAC2 antag: qHTS for Antagonist of cAMP-regulated guanine nucleotide exchange factor 2 (EPAC2): primary screen. Rap guanine nucleotide exchange factor 4 (Homo sapiens), Q8WZA2. EPAC2 GEF exchange of Rap1B-BODIPY-GDP, fluorescence. Potency, µM (series often up to 114 µM), inactives show top-dose activity, negative = inhibition, hits mostly inhibitors. 360,000 tested, 0.18% active. AID 720708, 2013; also: potency is read from the fitted curve at half-maximal effect; % is scaled to controls: 0 for no effect and ±100 for the full control effect; nearly all actives have a fitted effect of over 45% in size
# The depositor's hits bear a star; i = inactive; ? = inconclusive; · = no result given; [ ] = remark or other dose. Unless noted, calls follow the shape of the dose curve; as a rule, active = well fitted curve in the direction sought with a large enough effect; inconclusive = small, poorly fitted or top-dose-only effect, or another doubt; inactive = no such curve, though single readings can be large; an effect the other way counts as inactive or inconclusive.
SMILES,EPAC1 agonist,EPAC1 antagonist,EPAC2 ag,USP1 inh,LDHA inh,EPAC2 antag
CCN(CC)C(=O)c1sc2nc(-c3cccs3)cc(-c3ccc(Cl)cc3)c2c1N,?,17%,-11%,28µM*,0,55%
COC(=O)C1=C(C)NC(=O)CC1C(=O)Nc1cc(Cl)ccc1C (stereo unspecified),·,·,·,·,-22,·
COC(=O)c1ccc(Cl)c(NC(=O)C2CCN(S(=O)(=O)Cc3ccccc3)CC2)c1,·,·,·,-17%,-9,·
CCCN1C(=O)S/C(=C\c2ccc(N3CCOCC3)o2)C1=O,?,46%,?,25µM*,33,6%
Cc1ccc(-c2cc3c(nn2)-c2ccccc2C3=O)cc1,11%,-2%,1%,-19%,-2,-2%
COC(=O)c1[nH]c2cc(C)ccc2c1NC(=O)CN1CCCc2ccccc21,-11%,5%,7.9µM*,-23%,14,0%
CCCCCCc1ccc(C(=O)Nc2cccc(C)c2)cc1,·,·,·,·,16,·
CCCn1c(=O)c2sccc2n2c(CCCC(=O)N3CCN(c4ccccc4)CC3)nnc12,·,·,·,-24%,-6,·
CCN(c1ccccc1)S(=O)(=O)c1ccc(OC)c(NC(=O)CN(C)C)c1,-5%,-19%,8%,6%,-32*,-3%
CN1N=C(N)c2cn(C3OC(COP(=O)(O)O)C(O)C3O)c3ncnc1c23 (stereo unspecified),16%,-4%,2%,?,-32*,-1%
CC(C)(NC(=O)/C=C/c1cccnc1)c1ccc(Br)cc1,·,·,·,·,2,·
COc1cccc(NC2=C(NCCO)C(=O)c3ccccc3C2=O)c1,3%,-7%,2%,?,5,-16%
Oc1ccc(Br)cc1/C=N/n1c(-c2ccccc2)n[nH]c1=S,15%,-13%,11%,-12%,-4,-6%
C=CCN1C(=O)/C(=C/c2ccc(OCC(=O)O)cc2)S/C1=N/c1nccs1,-9%,6%,-26%,-6%,-5,50µM*
CCN(CC)C1=CC2=CC(=C(C#N)C#N)CCC2CC1 (stereo unspecified),?,226%,100µM*,i[2.29 µM],-6,i
Cc1ccc(CC#N)c(-c2c(CC#N)ccc(C)c2C)c1C,-6%,-6%,3%,-24%,1,?
O=C(COc1ccccc1[N+](=O)[O-])Nc1cccc(C(=O)Nc2ccccc2C(=O)O)c1,-5%,71µM*,2%,-25%,-11,-8%
COc1ccc(S(=O)(=O)NNS(=O)(=O)c2ccc(OC)c(OC)c2)cc1OC,-8%,-5%,11%,·,-81*,9%
O=S(=O)(O)c1cc(O)c(N=Nc2ccc(O)cc2O)c2ccccc12,-8%,79µM*,12%,?,29,45µM*
Cn1nc(-c2ccccc2)cc1NC(=O)c1ccc(Cl)cc1,-15%,3%,-6%,-25%,-5,2%
O=C(Nc1nc2c(s1)CN(Cc1ccccc1)CC2)c1cccc(S(=O)(=O)N2CCc3ccccc32)c1,?,27%,19%,28µM*,-2,34%
O=c1cc(CN2CCN(S(=O)(=O)c3cccc(Cl)c3)CC2)c2ccc(O)cc2o1,-7%,79µM*,-12%,-18%,3,-9%
CCn1c(C)c(/C=C/c2cc[n+](C)cc2)c2ccccc21,·,·,·,·,2,·
N#Cc1nc(-c2ccccc2F)oc1N1CCCCC1,3%,0%,10%,-8%,0,-29%
[O-][n+]1cccc2cccc(O)c21,7%,1%,7%,-25%,29,9%

# Screening results deposited in PubChem by National Center for Advancing Translational Sciences (NCATS).
